Data reported in PubChem BioAssay (NCATS).
Inconclusive results are not listed. Calls of active or inactive are those of the source. Calls follow the shape of the full dose curve; tested in HEK293 reporter line.

What was measured:
[1] = qHTS for Inhibitors of the Functional Ribonucleoprotein Complex (vRNP) of Lassa (LASV) Arenavirus: LASV Primary Screen - GLuc reporter signal (AID 1347082); also: nearly all actives have a fitted effect of over 60% in size
[2] = qHTS for Inhibitors of the Functional Ribonucleoprotein Complex (vRNP) of Lassa (LASV) Arenavirus: Viability assay - alamar blue signal for LASV Primary Screen (AID 1347083); also: nearly all actives have a fitted effect of over 80% in size
[3] = qHTS for Inhibitors of the Functional Ribonucleoprotein Complex (vRNP) of Lymphocytic Choriomeningitis Arenaviruses (LCMV): Viability assay - alamar blue signal for LCMV Primary Screen (AID 1347085); also: nearly all actives have a fitted effect of over 80% in size

Measured: Potency
Also: series mostly up to about 57 µM.

CCN1CCN(c2cc(-c3ccc(F)cc3)c3c(n2)CCCCCC3)CC1
inactive: [1] | [2] | [3]

Cn1c(=O)c2c(ncn2C)n(C)c1=O
inactive: [1] | [2] | [3]

Cc1ccc(C(=O)Nc2ccc(S(=O)(=O)O)c3cc(S(=O)(=O)O)cc(S(=O)(=O)O)c23)cc1NC(=O)c1cccc(NC(=O)Nc2cccc(C(=O)Nc3cc(C(=O)Nc4ccc(S(=O)(=O)O)c5cc(S(=O)(=O)O)cc(S(=O)(=O)O)c45)ccc3C)c2)c1
inactive: [1] | [2] | [3]

CN1CCC(N(Cc2cccs2)c2ccccc2)CC1
inactive: [1] | [2] | [3]

CC(=O)OC/C=C(C)/C=C/C=C(C)/C=C/C1=C(C)CCCC1(C)C
inactive: [1] | [2] | [3]

CCNC(=O)NCc1cccc(Cl)c1
inactive: [1] | [2] | [3]

CC(O)COc1ccccc1 (stereo not drawn)
inactive: [1] | [2] | [3]

Nc1ccc(S(=O)(=O)Nc2nccs2)cc1
inactive: [1] | [2] | [3]

CCOC(=O)COc1ccc2c(C)c(CCN(CC)CC)c(=O)oc2c1Cl
inactive: [1] | [2] | [3]

NC1=NCC2c3ccccc3Cc3ccccc3N12 (stereo not drawn)
inactive: [1] | [2] | [3]

CCCc1ncc(C(=O)O)s1
inactive: [1] | [2] | [3]

Nc1nc2ncc(CNc3ccc(C(=O)N[C@@H](CCC(=O)O)C(=O)O)cc3)nc2c(=O)[nH]1
inactive: [1] | [2] | [3]

CC(C)(Oc1ccc(CCNC(=O)c2ccc(Cl)cc2)cc1)C(=O)O
inactive: [1] | [2] | [3]

CN(C)CCC(c1ccccc1)c1ccccn1 (stereo not drawn)
inactive: [1] | [2] | [3]

CCCCN=C(N)N=C(N)N
inactive: [1] | [2] | [3]

CCCN(CCC)C(=O)C(CCC(=O)O)NC(=O)c1ccccc1 (stereo not drawn)
inactive: [1] | [2] | [3]

Fc1ccc(C(c2ccc(F)cc2)N2CCNCC2)cc1
inactive: [1] | [2] | [3]

CCOC(=O)c1cccc(N)c1
inactive: [1] | [2] | [3]

O=c1[nH]cnc2c1ncn2[C@@H]1O[C@H](CO)[C@@H](O)[C@H]1O
inactive: [1] | [2] | [3]

O=C(c1ccc(F)cc1)C1CCN(CCn2c(=O)[nH]c3ccccc3c2=O)CC1
inactive: [1] | [2] | [3]

Cc1cc(=O)oc2cc(O)ccc12
inactive: [1] | [2] | [3]
